# Laboratory results reported in PubChem BioAssay AID2284195 (EPA ToxCast).
# Active and inactive are the calls of the source. Rule for the calls: active = hit-call score of the fitted dose curve at least 0.9, where 1 is the maximum; inactive = score below 0.9.
# Target: Retinoic acid receptor alpha (Homo sapiens) (UniProt P10276)
# Experiment: ERF_TW_NR_hRARa: Eurofins (ERF) Nuclear Receptor (NR) Radioligand Binding LeadHunter Assay for human Retinoic Acid Receptor alpha (RARa) Agonism
# Experimental: ERF_TW_NR_hRARa is a biochemical, single-readout assay that uses extracted gene-proteins in a cell-free assay. Measurements were taken 2 hour after chemical dosing in a 96-well plate. See RARalpha Human retinoic acid NHR Binding (Agonist Radioligand) Assay, Panlabs.ERF_TW_NR_hRARa is an assay component calculated from the ERF_TW_NR_hRARa assay. It is designed to measure radioligand binding using a type of binding reporter as detected by scintillation counting with radiometry technology.Data from the assay component ERF_TW_NR_hRARa was analyzed at the assay endpoint, ERF_TW_NR_hRARa, in the positive analysis fitting direction relative to DMSO as the negative control and baseline of activity. Using a type of binding reporter, gain-of-signal activity can be used to understand changes in radioligand binding as they relate to gene RARA. To generalize the intended target to other relatable targets, this assay endpoint is annotated to the nuclear receptor intended target family, where the subfamily is retinoic acid receptor.
# Human recombinant RARalpha-LBD expressed in insect cells are used in modified Tris-HCl buffer pH 7.4. A 0.025 ug aliquot is incubated with 3 nM [3H]9-cis-Retinoic acid and 1 ug Anti-GST antibody for 2 hours at 4C. Non-specific binding is estimated in the presence of 1 uM 9-cis-retinoic acid. Receptors are counted to determine [3H]9-cis-Retinoic acid specifically bound. […]
# Chain of Retinoic acid receptor alpha (Homo sapiens) (P10276 whole entry, looked up): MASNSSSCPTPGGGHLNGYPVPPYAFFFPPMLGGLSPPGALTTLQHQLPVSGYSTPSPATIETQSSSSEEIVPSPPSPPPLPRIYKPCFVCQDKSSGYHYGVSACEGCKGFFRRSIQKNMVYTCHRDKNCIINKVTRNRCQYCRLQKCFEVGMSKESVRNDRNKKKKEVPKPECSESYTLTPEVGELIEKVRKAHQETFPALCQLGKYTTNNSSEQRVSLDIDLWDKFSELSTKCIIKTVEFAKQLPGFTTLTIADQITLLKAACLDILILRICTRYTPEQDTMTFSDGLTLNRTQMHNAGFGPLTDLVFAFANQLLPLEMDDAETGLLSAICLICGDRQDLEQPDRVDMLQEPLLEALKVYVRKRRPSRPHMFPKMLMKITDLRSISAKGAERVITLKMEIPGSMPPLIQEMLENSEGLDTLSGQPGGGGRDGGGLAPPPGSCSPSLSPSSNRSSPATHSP
row,Compound,AC50
1,O=C(/C=C/c1ccc(O)cc1)CC(=O)/C=C/c1ccc(O)cc1,2240 nM (active)
